Peg3 promoter: Peg3 promoter-driven luciferase inhibitors, primary screen, cell-based, HeLa, luciferase luminescence; AID 588405, 2011; 360,000 tested, 1.7% active; HeLa PEG-Prom luciferase reporter, overnight; inhibition, % at 20 µM;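 active = inhibition of at least 50% at 20 µM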
KKLEB tox: cytotoxicity in KKLEB CF airway cells, primary screen, cytotoxicity control for CF NF-kB inhibitor project, cell-based, uHTS, fluorescence assay plates; KKLEB CF airway cells viability, ATPlite luminescence, overnight; hits give low values; cells stimulated with P. aeruginosa culture filtrate; activity change (cytotoxicity), % at 5 µM; 360,000 tested, 0.36% active; AID 602141, 2011;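 active = corrected activity change at or below -50% at 5 µM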
TRPM1 prom inh: inhibitors of MITF-dependent TRPM1 promoter reporter, primary screen, cell-based, SK-MEL-5, single point, luciferase; SK-MEL-5 TRPM1 promoter luciferase, 24 h; inhibition, % at 12.5 µM; 330,000 tested, 0.83% active;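 active = mean inhibition across replicates of 60% or more, whatever share of single replicates reaches that level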
Shn3 3UTR inh: reduction of Shn3 3'UTR firefly luciferase signal, primary screen, Schnurri-3 inhibitor project, cell-based, Clone20 osteoblasts, set 2; Clone20 osteoblast Shn3 3'UTR firefly luciferase, 24 h; inhibition, % at 12.5 µM; 360,000 tested, 0.52% active;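 active = mean inhibition of at least 75% with every replicate also reaching 75%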
CF NFkB inh: inhibitors of PAF-induced NF-kB signaling, primary screen, cell-based, GFP fluorescence, uHTS | KKLEB NF-kB-GFP reporter, GFP fluorescence overnight | inhibition, % at 5 µM | 360,000 tested, 0.86% active;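 active = at least 50% inhibition at 5 µM, scaled per plate between neutral and stimulator controls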;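 also: PAF is a Pseudomonas aeruginosa culture filtrate used as stimulus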
HIF-2a inh: HIF-2a reporter inhibitors, primary screen, luminescence, 786-0 RCC cells. 360,000 tested, 0.72% active. AID 624352, 2012. inhibition, % at 18.8 µM. 786-0 RCC cells HIF-2a reporter, luciferase luminescence, overnight;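 active = inhibition of the luminescence signal of 40% or more relative to plate controls, in a single-dose primary screen at 18.75 µM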
CF NFkB inh conf: inhibitors of PAF-induced NF-kB signaling, retest, confirmation, cell-based, GFP fluorescence, single concentration | 1,300 tested, 64% active | AID 602472, 2012 | shares compounds with CF NFkB inh | inhibition, % at 5 µM | KKLEB CF airway cells, overnight; in the data active = inhibition above about 40%;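 also: stimulus PAF is a Pseudomonas aeruginosa filtrate and not platelet activating factor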
Large screens that a line does not name were inactive (follow-up assays come after a bar, where shown). Hits are enriched below; roughly 2.7% of the tested compounds scored in any of these assays.

COc1ccc(COC(=O)C2=C(C)NC(=O)NC2c2ccc(F)cc2)cc1 (centres undefined)	CF NFkB inh 60 | CF NFkB inh conf 59
O=C1OC(CN2CCOCC2)CN1N=Cc1ccc([N+](=O)[O-])o1 (centres undefined)	none
COc1cc2oc(=O)cc(-c3ccc(-c4ccc(N(C)C)cc4)cc3)c2c(OC)c1OC	CF NFkB inh 52 | CF NFkB inh conf 66
Cc1cccc(C)c1NC(=O)CN(C)C(=O)c1cccc(S(=O)(=O)N2CCN(c3ccc(F)cc3)CC2)c1	none
COc1cc(-c2cnc3c(NC=O)cc(-c4ccc(C)cc4)cn23)cc(OC)c1OC	CF NFkB inh 51 (no result: TRPM1 prom inh) | CF NFkB inh conf 71
Cc1cc(C(=O)CSc2nncs2)c(C)n1Cc1ccco1	none
Cc1ccc(NC(=O)c2nc[nH]c2C(=O)NCCN(CCNC(=O)c2[nH]cnc2C(=O)Nc2ccc(C)cc2)CCNC(=O)c2[nH]cnc2C(=O)Nc2ccc(C)cc2)cc1	none
COc1ccc(-c2cc(C(F)(F)F)nc(S(=O)(=O)CCC(=O)N3CCOCC3)n2)cc1	Peg3 promoter 102.5, CF NFkB inh 78.8 | CF NFkB inh conf 46.8
COc1ccc(OC)c(S(=O)(=O)NCC(c2ccco2)S(=O)(=O)c2ccccc2)c1 (centres undefined)	CF NFkB inh 50 | CF NFkB inh conf inactive
Cc1cccc(N2CCN(C(=O)c3ccc(S(=O)(=O)N(C)c4ccccc4)cc3)CC2)c1C	CF NFkB inh 53.8 | CF NFkB inh conf 43.6
O=[N+]([O-])c1cccc(NC(=S)Nc2nc(-c3ccccc3Cl)cs2)c1	CF NFkB inh 50 | CF NFkB inh conf 67
O=C1Cc2c([nH]c3ccc(Br)cc23)-c2ccccc2N1	Peg3 promoter 95, CF NFkB inh 85 | CF NFkB inh conf 106
CC1CC2CCCC(O)=C2C(=O)O1 (centres undefined)	none
CCOC(=O)c1ccccc1NC(=O)C1CCN(c2ncnc3sc(C)c(C)c23)CC1	none
N#Cc1ccccc1S(=O)(=O)N1CCN(CC(=O)NC(=O)NC2CCCCC2)CC1	none
CC(OC(=O)CCCc1nc2ccccc2s1)C(=O)NC(N)=O (centres undefined)	none
O=[N+]([O-])c1cccc(/C=N/Nc2cc(N3CCOCC3)ncn2)c1	Peg3 promoter 61.6, CF NFkB inh 53.0 | CF NFkB inh conf 71.7
c1ccc(CNc2ncnc3scc(-c4cccs4)c23)nc1	CF NFkB inh 52 | CF NFkB inh conf inactive
CC(C)C[C@H](NC(=O)N1CCn2c1nc1ccccc12)C(=O)NCc1ccc2c(c1)OCO2	none
COC(=O)c1ccc(C(=O)OC)c(NC(=O)CN2CCN(c3ccccc3)CC2)c1	none
COc1ccc(/C=N/Nc2nc(-c3cccnc3)nc3ccccc23)cc1OC	CF NFkB inh 64 | CF NFkB inh conf 68
CN(C)c1ccc(C(=S)N2CCCC2)cc1Br	none
CCOc1ccc(C2Nc3ccc4ccccc4c3-c3c2c(=O)oc2ccccc32)cc1 (centres undefined)	none
Nc1ncnc(Nc2ccc(F)cc2)n1	none
CCCN1CCN(CCCNC(=S)Nc2ccc3nc(N4CCN(CC)CC4)cc(C)c3c2)CC1	none (no result: Shn3 3UTR inh)
CCOC(=O)c1cccc(NS(=O)(=O)c2ccc(NC(C)=O)cc2)c1	CF NFkB inh 52 | CF NFkB inh conf 44
COc1cc(CN(C)c2ccc(S(=O)(=O)N3CCCC3)cn2)ccc1OC(F)F	CF NFkB inh 54 | CF NFkB inh conf 55
CC(=O)c1ccc(Nc2nc(C(N)CCc3ccccc3)cs2)cc1 (centres undefined)	none (no result: TRPM1 prom inh)
Cc1c(S(=O)(=O)Nc2ccc3c(c2)OCCO3)cnn1C	none
FC(F)(F)c1cccc(NC(=S)Nc2ccc(Cl)c(Cl)c2)c1	none
COc1cc(C(=O)N2Cc3cc4ccccc4nc3C2C)cc(OC)c1OC (centres undefined)	none (no result: TRPM1 prom inh)
CN(C)C/C=C/C(O)(c1ccccc1)c1ccccc1	none
CCOc1ccc(C2=Nn3c(nnc3-c3ccccn3)SC2)cc1	none
CC(C)(CNC(=O)CO/N=C1/C=C2CCC3C(C(O)C[C@@]4(C)C3CC[C@]4(O)C(=O)CO)[C@@]2(C)CC1)C(O)C(=O)O (some centres undefined)	CF NFkB inh 70 | CF NFkB inh conf inactive
COc1ccccc1C(=O)N/C(=C\c1cn(C)c2ccccc12)C(=O)N1CCCC1	none
COc1ccc(F)cc1-c1cc(C(=O)NCc2ccc(F)cc2)[nH]n1	none (no result: TRPM1 prom inh)
Cc1sc2ncnc(N/N=C/c3ccc(O)cc3)c2c1C	none
COC(=O)c1ccc(C(=O)OC)c(NC(=S)N2CCN(C(=O)C3CCCO3)CC2)c1 (centres undefined)	none
CCC(CO)Oc1cc(NCc2ccncc2)c2ncn(C(C)C)c2c1 (centres undefined)	none
N#CC1(NC(=O)Cn2cc(C(F)(F)F)cc(Cl)c2=O)CCCCC1	none
C=C1C(=O)[C@]23C[C@H]1CCC2[C@]1(C)C(=O)CC[C@@](C)(C(=O)O)C1C[C@@H]3O (some centres undefined)	Peg3 promoter 61, CF NFkB inh 71 (no result: TRPM1 prom inh) | CF NFkB inh conf 86
COc1ccc(S(=O)(=O)N(C)C)cc1NC(=O)COC(=O)C1CC1	none (no result: TRPM1 prom inh)
COc1cc(C(=O)N/N=C/c2coc3ccc(Cl)cc3c2=O)ccc1O	CF NFkB inh 61 | CF NFkB inh conf inactive
CC12CCC(=O)C=C1CCC1C2C(O)CC2(C)C1CCC2(O)C(=O)COC(=O)CCC1CCCC1 (centres undefined)	CF NFkB inh 53 (no result: TRPM1 prom inh) | CF NFkB inh conf inactive
CCN(CC)CCN(C(=O)CCS(=O)(=O)c1ccccc1)c1nc2cc3c(cc2s1)OCO3	CF NFkB inh 53.3 | CF NFkB inh conf inactive
S=c1sc2c(Cl)ncnc2n1-c1ccccc1	Peg3 promoter 112, TRPM1 prom inh 70, CF NFkB inh 78, HIF-2a inh 84 | CF NFkB inh conf inactive
O=S(=O)(c1cccc2cnccc12)N1CCCNCC1	CF NFkB inh 50 | CF NFkB inh conf 58
CC(C)CNC(=O)C1(C)CCCN1Cc1ccc(S(C)(=O)=O)cc1 (centres undefined)	none (no result: TRPM1 prom inh)
CC(=O)[C@@]1(O)CC[C@H]2[C@@H]3C[C@H](C)C4=CC(=O)CC[C@]4(C)[C@H]3CC[C@@]21C	CF NFkB inh 54 | CF NFkB inh conf inactive
OCC1CCCN(c2ncnc3scc(-c4ccccc4)c23)C1 (centres undefined)	CF NFkB inh 50 | CF NFkB inh conf 40
Cn1cc([N+](=O)[O-])c(C(=O)Nc2sc3c(c2C#N)CCC3)n1	TRPM1 prom inh 67.7, Shn3 3UTR inh 95.3, CF NFkB inh 57.9 | CF NFkB inh conf inactive
